# hcDAF12 agonist = activates DAF-12 receptor from parasite H. contortus; HEK293 hcDAF-12 lit1-tk-luc reporter, luminescence; 0% DMSO, 100% Δ7-dafachronic acid; activation, % at 6.8 µM; 370,000 tested, 1.4% active; AID 652067;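 active means activation above the mean of all tested compounds plus 3 SD, cut at about 5.5% in these data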
# DAX1 inh-1 = DAX1 (NR0B1) inhibition, primary screen; 370,000 tested, 1.1% active; inhibition, % at 6.8 µM; AID 652010; HEK293T StAR-luciferase reporter, SF-1/DAX-1 repression relief;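 active means inhibition above the mean over all tested compounds plus 3 SD, cut at about 3.6% in these data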;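 further: higher inhibition means more luminescence from relief of DAX-1 repression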
# DAX1 inh-2 = inhibits human nuclear receptor DAX1; P51843; 340,000 tested, 0.99% active; HEK293 Gal4-DAX1 luciferase reporter, luminescence; AID 504766; inhibition, % at 6.75 µM;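 active means inhibition above the mean over all tested compounds plus 3 SD, cut at about 4.2% in these data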;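 further: inhibition shows as a rise in luminescence from relieved DAX1 repression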
# ssDAF-12 act = activators of S. stercoralis DAF-12 nuclear receptor. HEK293 ssDAF-12/GRIP1 lit1-tk-luc reporter, luminescence; % of 3 µM dafachronic acid response. 370,000 tested, 1% active. activation, % at 6.8 µM;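 active means activation above the mean over all tested compounds plus 3 SD, cut at about 0.9% in these data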
# hgDAF12 agonist = hgDAF-12 agonism, primary luciferase screen | HEK293 GAL4-hgDAF12 UAS-luciferase reporter, agonist luminescence; normalized to butyrate control | activation, % at 6.8 µM | 370,000 tested, 1.8% active | AID 687014;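 active means activation above a cutoff set at the mean of all screened compounds plus 3 SD, cut at about 10% in these data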
# hgDAF12 ag = hgDAF-12 agonism, confirmation assay; HEK293 GAL4-hgDAF12 luciferase reporter, agonist mode; percent of butyrate response; activation, % at 6.8 µM; shares compounds with hgDAF12 agonist; 3,300 tested, 80% active;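 active means mean activation over triplicate wells above the hit cutoff derived from the earlier primary screen, cut at about 11% in these data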
# LXRb DAF12 ctr = activates human LXR-beta, counter-screen for DAF-12 agonists | HEK293 Gal4-LXR luciferase reporter, 24 h | activation, % at 6.8 µM | shares compounds with hgDAF12 agonist | 3,300 tested, under 10 active | AID 743051;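 active means mean activation of the triplicate above a set limit carried over from the primary screen, none filed active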
# Target sequence (P55055 whole entry, looked up, the tested form may be a part): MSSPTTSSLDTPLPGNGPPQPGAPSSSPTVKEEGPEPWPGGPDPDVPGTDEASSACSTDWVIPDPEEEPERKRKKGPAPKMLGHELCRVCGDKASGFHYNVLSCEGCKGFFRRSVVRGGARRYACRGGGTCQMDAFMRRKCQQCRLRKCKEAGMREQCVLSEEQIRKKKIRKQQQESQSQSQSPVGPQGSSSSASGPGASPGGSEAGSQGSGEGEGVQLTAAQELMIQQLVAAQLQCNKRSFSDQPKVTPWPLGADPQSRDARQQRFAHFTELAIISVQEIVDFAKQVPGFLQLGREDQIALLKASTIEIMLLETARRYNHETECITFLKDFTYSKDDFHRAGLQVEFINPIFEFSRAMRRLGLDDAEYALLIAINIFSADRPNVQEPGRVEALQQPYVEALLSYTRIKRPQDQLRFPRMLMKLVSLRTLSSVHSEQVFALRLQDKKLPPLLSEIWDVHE
# Numbers stand for hits; n = inactive; x = no result shown. Sampled rows, rich in hits. Any-hit rate of the full collection: about 4.1%.
SMILES,hcDAF12 agonist,DAX1 inh-1,DAX1 inh-2,ssDAF-12 act,hgDAF12 agonist,hgDAF12 ag,LXRb DAF12 ctr
CC(=O)c1ccc(OCc2cc(C(=O)N3CCN(c4ccccc4)CC3C)no2)cc1 (centres undefined),6.1,n,n,n,20.8,18.4,n
Cc1cc(NC(=O)c2nn3cccnc3c2Cl)no1,n,n,n,n,13.6,14.6,n
C/C(=N\Nc1nncc2ccccc12)c1ccc(OCC(=O)N(C)C)cc1,n,n,n,n,16,n,n
COc1ccc(C(=O)Nc2ccc3c(c2)OCCO3)cc1Br,n,n,n,n,14.7,15.1,n
COc1cccc(C(=O)Nc2nc3ccccc3s2)c1,6.3,n,n,2.4,17,20,n
O=c1[nH]c2ccccc2nc1/C=C/c1ccc(F)cc1,n,n,n,n,16,11,n
Cc1ccc(-c2nc3ccccn3c2C=O)cc1,5.8,n,n,n,13.6,11.9,n
COc1ccc(C(=O)C2(C(=O)NCCO)CC(c3ccccn3)=NO2)cc1 (centres undefined),n,n,x,n,n,x,x
CC/C(=N\Nc1nncc2ccccc12)c1ccc(F)cc1,n,n,n,n,16,16,n
COc1ccc(NC(=O)Nc2cccc(C)n2)cc1,n,n,n,n,17.2,12.5,n
CCN1CCC(O)(C(C(=O)OC)c2ccccc2)CC1 (centres undefined),n,n,n,n,n,x,x
Cn1c(=O)c2[nH]c(SCC(=O)NCCc3cccc(F)c3)nc2n(C)c1=O,n,n,x,n,n,x,x
COCCCNC(=O)CC1C[C@H](C(=O)N2CCCCC2)[C@@]2(C)c3[nH]c4ccc(OC)cc4c3CCN2C1=O (some centres undefined),n,n,n,n,n,x,x
Brc1ccc(/C=N/Nc2ccccn2)cc1,n,n,n,n,15.2,11.2,n
CN(Cc1ccccc1Cl)C(=O)CN1C(=O)C2(OCCCO2)c2ccccc21,n,n,x,n,n,x,x
Cc1cccc(-c2nn(-c3ccccc3)cc2C(=O)NCC(c2cccs2)N2CCOCC2)c1 (centres undefined),n,n,n,n,n,x,x
Cc1nn(Cc2c(F)c(F)c(F)c(F)c2F)c(C)c1NC(=O)c1cccc(COc2ccc(Cl)cc2)c1,n,n,n,n,15,n,n
CSc1cccc(NC(=O)c2cnn3ccccc23)c1,n,n,n,1.7,17.6,19.8,n
Nc1nc2c(ncn2[C@@H]2O[C@H](C(=O)NC3CCCCC3)[C@@H](O)[C@H]2O)c(=O)[nH]1,n,n,x,n,n,x,x
O=C(CCNC(=O)N1CC(=O)Nc2ccccc21)NCc1cccc(C(F)(F)F)c1,n,n,n,n,n,x,x
c1ccc(C(Nc2cccnc2)c2ccccc2)cc1,n,n,n,n,n,x,x
O=C(O)c1cccc(-c2nnn(Cc3ccccc3)n2)c1,5.7,n,n,n,15,11,n
Cc1ccc(N=Nc2ccc(O)cc2)c(Br)c1,n,n,n,n,15.3,15.6,n
O=C(NCCN1CCN(C(=O)c2ccc(F)cc2)CC1)c1ccc(F)cc1,n,n,n,n,n,x,x
CN(c1ccccc1)S(=O)(=O)c1cccc(NC(=O)c2cc3ccccc3oc2=O)c1,n,n,n,n,15.7,n,n
SMILES,hcDAF12 agonist,DAX1 inh-1,DAX1 inh-2,ssDAF-12 act,hgDAF12 agonist,hgDAF12 ag,LXRb DAF12 ctr
Cc1ccc2oc(-c3ccco3)cc(=O)c2c1,n,n,n,n,13.7,16.5,n
CC(C)(C)NC(=S)NNC(=O)c1cccc(Br)c1,n,n,n,n,20.7,n,n
O=C(NC1CCCCC1)N1CCC(n2cnc3ccccc32)CC1,n,n,n,n,n,x,x
COc1ccccc1NC(=O)Nc1cccc(C(=O)O)c1,n,n,n,n,n,x,x
COc1ccccc1C(C(C(=O)c1ccccc1)N1CCOCC1)N1CCOCC1 (centres undefined),n,n,n,n,14,n,n
CS(=O)(=O)N(Cc1ccc(Cl)cc1)c1ccc(C(=O)NCCSc2ccccn2)cc1,n,n,n,n,n,x,x
CCOC(=O)[C@]12CCCC3=C1N(CCC3)C(=O)[C@@H](CC(=O)NCc1ccccc1)C2,n,n,x,n,n,x,x
CC(=O)c1ccc(-c2cnc3c(NC=O)cc(-c4ccc(N5CCN(C)CC5)cc4)cn23)cc1,n,n,x,n,16.6,n,n
CSc1ccc(-c2cnc(N3CCC(C(N)=O)CC3)s2)cc1,n,x,x,n,20.8,17.4,n
COc1ccc2c3n([n+]([O-])c2c1)CCN=C3c1cc(Cl)c(N)c(Cl)c1,n,n,n,n,n,x,x
CC(C)(C)NC(=O)C(c1cc2ccccc2o1)n1c(=O)c(-c2cc3ccccc3[nH]2)nc2ccccc21 (centres undefined),n,n,x,n,n,x,x
O=C(N/N=C/C(Cl)=C/c1ccccc1)c1ccco1,n,4.0,n,n,22.2,12.0,n
Cc1ccc(NC(CC(=O)c2ccccc2)C(=O)O)cc1Cl (centres undefined),5.6,4.2,5.4,n,16.2,27.3,n
COC(=O)C[C@@H]1CC[C@@H]2[C@@H](COc3ccc(NC(=O)c4ccc(F)cc4)cc3C(=O)N2C)O1,n,n,x,n,n,x,x
Cc1nonc1C1CCCN1C(=O)c1cc(COc2ccc(F)cc2F)on1 (centres undefined),n,n,n,n,14.6,11.5,n
Fc1cccc(-c2csc(-c3ccno3)n2)c1,n,n,n,n,n,x,x
C#CCNC(=O)CSCc1nc(-c2ccc(OCC)cc2)oc1C,n,x,x,n,n,x,x
COc1ccc(OC)c(S(=O)(=O)Nc2ccc(C(=O)Nc3cc(C)on3)cc2)c1,n,n,x,n,16.0,n,n
O=C(Nc1ccccc1)O/N=C(\c1ccccc1)c1ccccn1,n,n,n,n,15.8,n,n
Cc1ccc2nc(-c3ccc(NS(=O)(=O)c4c(C)n(C)c(=O)n(C)c4=O)cc3)sc2c1,n,n,6.3,n,20,17,n
Cc1csc(NC(=S)NC(=O)c2ccccc2)n1,n,n,n,n,16,16,n
CCOC(=O)c1sc(NC(=O)Nc2ccccc2)cc1C,n,n,n,n,17,23,n
CCCc1cc(C(=O)Nc2cc(Br)ccc2O)no1,n,n,n,n,14.9,n,n
Cc1nn(-c2ccccc2)c2sc(C(=O)N3CCN(Cc4ccccc4)CC3)cc12,n,n,x,n,n,x,x
CCn1c(C)nc2cc(C(=O)N/N=C/c3ccccc3C)ccc21,n,n,n,n,13.6,13.7,n
SMILES,hcDAF12 agonist,DAX1 inh-1,DAX1 inh-2,ssDAF-12 act,hgDAF12 agonist,hgDAF12 ag,LXRb DAF12 ctr
COC(=O)C[C@H]1CC[C@@H]2[C@H](COc3ccc(NC(=O)c4ccccc4OC)cc3C(=O)N2C)O1,n,n,x,n,14.6,n,n
O=S1(=O)c2ccc(Br)cc2OCCC2CCCCN21 (centres undefined),n,n,x,n,n,x,x
CC(=O)N1CC=C2C(C#N)=C(N)C(C#N)(C#N)C(CCc3ccccc3)C2C1 (centres undefined),n,n,n,n,n,x,x
CC1(C)CC(=O)C(N=Nc2ccc(C(F)(F)F)cc2[N+](=O)[O-])=C(O)C1,n,n,x,n,n,x,x
COc1ccc(NC(=O)Nc2nc3c(s2)CCCC3)cc1,n,n,n,n,19,16,n
CN(CCO)C1CN(Cc2cn(Cc3ccccc3F)nn2)S(=O)(=O)C1 (centres undefined),n,n,x,n,n,x,x

# From PubChem BioAssay
